# What was measured:
# [1] = biological target: T1, Inhibitor of nuclear factor kappa-B kinase subunit epsilon (Homo sapiens) (UniProt Q14164); details: at 1 µM;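 note: reported values are averaged percent inhibition figures against human IKKε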
# T1 sequence (whole entry): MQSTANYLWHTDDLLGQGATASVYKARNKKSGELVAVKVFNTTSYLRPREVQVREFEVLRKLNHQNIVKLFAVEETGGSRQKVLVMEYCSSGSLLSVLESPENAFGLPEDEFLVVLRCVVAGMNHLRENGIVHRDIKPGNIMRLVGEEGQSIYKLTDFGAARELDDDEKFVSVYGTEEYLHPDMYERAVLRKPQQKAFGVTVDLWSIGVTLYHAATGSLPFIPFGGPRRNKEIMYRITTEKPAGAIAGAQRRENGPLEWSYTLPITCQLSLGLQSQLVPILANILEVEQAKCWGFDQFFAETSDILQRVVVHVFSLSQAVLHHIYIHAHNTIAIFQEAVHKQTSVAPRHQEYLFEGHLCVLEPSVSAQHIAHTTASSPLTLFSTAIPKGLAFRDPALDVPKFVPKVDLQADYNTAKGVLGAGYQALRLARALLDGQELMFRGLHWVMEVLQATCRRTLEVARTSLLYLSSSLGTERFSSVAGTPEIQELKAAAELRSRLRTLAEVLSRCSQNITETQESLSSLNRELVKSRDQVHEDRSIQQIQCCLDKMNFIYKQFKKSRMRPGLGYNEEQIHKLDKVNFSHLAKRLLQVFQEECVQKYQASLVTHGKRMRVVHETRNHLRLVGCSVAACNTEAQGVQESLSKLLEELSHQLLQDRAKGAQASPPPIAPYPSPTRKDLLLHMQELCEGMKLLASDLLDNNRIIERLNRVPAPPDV
# [2] = biological target: T2, Serine/threonine-protein kinase Nek1 (Homo sapiens) (UniProt Q96PY6); details: at 0.1 µM
# T2 sequence (whole entry): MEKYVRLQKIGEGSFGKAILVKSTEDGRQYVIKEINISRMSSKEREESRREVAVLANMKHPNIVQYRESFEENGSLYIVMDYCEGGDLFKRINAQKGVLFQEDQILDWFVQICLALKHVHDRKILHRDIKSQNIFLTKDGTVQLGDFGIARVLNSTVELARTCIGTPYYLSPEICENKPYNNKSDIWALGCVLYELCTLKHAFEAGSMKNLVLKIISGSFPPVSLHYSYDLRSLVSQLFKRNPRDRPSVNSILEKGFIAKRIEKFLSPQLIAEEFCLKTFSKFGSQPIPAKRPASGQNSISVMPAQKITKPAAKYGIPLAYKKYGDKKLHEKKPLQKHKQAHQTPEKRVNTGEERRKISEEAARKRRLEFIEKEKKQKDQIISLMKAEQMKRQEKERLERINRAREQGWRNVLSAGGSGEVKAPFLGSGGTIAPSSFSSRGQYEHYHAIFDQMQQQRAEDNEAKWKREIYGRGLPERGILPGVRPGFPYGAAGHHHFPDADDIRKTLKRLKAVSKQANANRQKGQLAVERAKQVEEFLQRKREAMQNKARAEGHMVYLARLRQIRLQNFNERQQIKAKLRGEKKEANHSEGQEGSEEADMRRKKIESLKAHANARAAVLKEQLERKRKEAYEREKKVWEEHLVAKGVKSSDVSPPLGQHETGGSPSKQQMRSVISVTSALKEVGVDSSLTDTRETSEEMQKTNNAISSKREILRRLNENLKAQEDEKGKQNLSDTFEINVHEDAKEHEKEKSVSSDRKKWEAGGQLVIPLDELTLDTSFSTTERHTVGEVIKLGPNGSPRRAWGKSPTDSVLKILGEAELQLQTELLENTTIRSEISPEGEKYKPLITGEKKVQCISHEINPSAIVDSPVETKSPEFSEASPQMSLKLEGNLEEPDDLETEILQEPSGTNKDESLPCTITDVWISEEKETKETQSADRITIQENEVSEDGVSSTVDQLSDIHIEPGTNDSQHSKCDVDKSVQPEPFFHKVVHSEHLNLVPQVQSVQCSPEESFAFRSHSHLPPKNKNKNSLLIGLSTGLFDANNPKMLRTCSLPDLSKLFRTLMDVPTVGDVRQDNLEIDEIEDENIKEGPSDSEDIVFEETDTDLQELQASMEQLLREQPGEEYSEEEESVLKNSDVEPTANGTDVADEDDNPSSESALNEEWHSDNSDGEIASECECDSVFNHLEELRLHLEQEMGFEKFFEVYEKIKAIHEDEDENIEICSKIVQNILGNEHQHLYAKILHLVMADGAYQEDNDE
# [3] = biological target: T2, Serine/threonine-protein kinase Nek1 (Homo sapiens); details: at 1 µM
# [4] = biological target: T3, Serine/threonine-protein kinase Nek2 (Homo sapiens) (UniProt P51955); details: at 0.1 µM
# T3 sequence (whole entry): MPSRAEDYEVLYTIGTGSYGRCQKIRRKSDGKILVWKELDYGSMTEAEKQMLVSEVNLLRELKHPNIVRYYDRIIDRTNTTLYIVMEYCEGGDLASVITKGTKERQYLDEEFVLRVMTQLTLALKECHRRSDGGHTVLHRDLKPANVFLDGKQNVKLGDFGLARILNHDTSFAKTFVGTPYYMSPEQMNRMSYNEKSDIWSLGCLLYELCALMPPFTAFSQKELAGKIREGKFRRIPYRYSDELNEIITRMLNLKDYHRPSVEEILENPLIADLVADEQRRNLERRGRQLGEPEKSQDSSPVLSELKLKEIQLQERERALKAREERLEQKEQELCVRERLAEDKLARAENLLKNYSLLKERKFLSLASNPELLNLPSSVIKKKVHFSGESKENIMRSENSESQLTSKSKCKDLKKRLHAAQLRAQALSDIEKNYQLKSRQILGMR
# [5] = biological target: T3, Serine/threonine-protein kinase Nek2 (Homo sapiens); details: at 1 µM
# [6] = biological target: Serine/threonine-protein kinase Nek6 (Homo sapiens) (UniProt Q9HC98); details: at 0.1 µM
# Chain of Serine/threonine-protein kinase Nek6 (Homo sapiens) (Q9HC98 whole entry): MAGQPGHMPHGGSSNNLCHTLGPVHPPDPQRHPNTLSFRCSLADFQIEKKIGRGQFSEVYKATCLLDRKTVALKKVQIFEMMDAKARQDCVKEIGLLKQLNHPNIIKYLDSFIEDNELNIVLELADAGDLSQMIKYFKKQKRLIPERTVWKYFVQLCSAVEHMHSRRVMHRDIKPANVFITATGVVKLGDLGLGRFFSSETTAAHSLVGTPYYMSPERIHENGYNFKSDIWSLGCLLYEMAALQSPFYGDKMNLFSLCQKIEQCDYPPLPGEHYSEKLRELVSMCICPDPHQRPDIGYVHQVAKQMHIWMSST
# [7] = biological target: Serine/threonine-protein kinase Nek6 (Homo sapiens) (UniProt Q9HC98); details: at 1 µM
# [8] = biological target: Serine/threonine-protein kinase Nek7 (Homo sapiens) (UniProt Q8TDX7); details: at 0.1 µM
# Chain of Serine/threonine-protein kinase Nek7 (Homo sapiens) (Q8TDX7 whole entry, looked up): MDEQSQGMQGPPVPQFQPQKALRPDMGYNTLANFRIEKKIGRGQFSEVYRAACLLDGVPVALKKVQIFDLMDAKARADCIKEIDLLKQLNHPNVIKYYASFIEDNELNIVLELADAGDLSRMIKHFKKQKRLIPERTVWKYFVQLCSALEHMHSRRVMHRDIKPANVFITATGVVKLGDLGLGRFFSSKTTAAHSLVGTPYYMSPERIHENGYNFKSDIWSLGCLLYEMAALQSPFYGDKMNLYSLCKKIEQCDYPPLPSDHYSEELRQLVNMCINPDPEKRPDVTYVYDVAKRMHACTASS
# [9] = biological target: Serine/threonine-protein kinase Nek7 (Homo sapiens) (UniProt Q8TDX7); details: at 1 µM
# [10] = biological target: T4, Serine/threonine-protein kinase Nek9 (Homo sapiens) (UniProt Q8TD19); details: at 0.1 µM
# T4 sequence (whole entry): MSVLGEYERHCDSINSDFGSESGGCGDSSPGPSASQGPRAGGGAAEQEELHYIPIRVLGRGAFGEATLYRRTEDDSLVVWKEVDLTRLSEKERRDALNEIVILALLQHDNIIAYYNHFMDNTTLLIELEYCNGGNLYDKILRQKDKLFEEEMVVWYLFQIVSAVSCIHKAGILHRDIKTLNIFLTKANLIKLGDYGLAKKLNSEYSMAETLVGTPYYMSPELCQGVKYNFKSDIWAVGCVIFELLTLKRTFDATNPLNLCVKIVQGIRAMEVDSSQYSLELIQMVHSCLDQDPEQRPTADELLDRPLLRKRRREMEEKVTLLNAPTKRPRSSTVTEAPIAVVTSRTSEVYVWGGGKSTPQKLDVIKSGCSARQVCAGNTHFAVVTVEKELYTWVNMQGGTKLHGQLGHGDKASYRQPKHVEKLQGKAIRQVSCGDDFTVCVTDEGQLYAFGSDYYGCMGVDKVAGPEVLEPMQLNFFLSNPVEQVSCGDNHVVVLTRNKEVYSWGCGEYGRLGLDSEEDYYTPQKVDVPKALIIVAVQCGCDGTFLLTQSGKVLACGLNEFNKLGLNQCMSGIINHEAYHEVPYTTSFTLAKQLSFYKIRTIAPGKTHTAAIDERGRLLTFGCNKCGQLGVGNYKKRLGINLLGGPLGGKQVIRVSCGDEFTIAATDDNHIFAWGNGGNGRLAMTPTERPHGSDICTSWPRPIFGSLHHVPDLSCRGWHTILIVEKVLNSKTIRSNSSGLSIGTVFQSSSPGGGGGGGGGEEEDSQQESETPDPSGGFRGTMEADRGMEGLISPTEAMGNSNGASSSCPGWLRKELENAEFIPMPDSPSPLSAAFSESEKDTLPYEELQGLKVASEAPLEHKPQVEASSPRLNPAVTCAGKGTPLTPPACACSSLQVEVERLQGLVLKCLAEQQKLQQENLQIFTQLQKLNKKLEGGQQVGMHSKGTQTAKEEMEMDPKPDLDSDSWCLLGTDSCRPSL
# [11] = biological target: T4, Serine/threonine-protein kinase Nek9 (Homo sapiens); details: at 1 µM
# [12] = biological target: Serine/threonine-protein kinase PLK1 (Homo sapiens) (UniProt P53350); details: at 0.1 µM
# Chain of Serine/threonine-protein kinase PLK1 (Homo sapiens) (P53350 whole entry): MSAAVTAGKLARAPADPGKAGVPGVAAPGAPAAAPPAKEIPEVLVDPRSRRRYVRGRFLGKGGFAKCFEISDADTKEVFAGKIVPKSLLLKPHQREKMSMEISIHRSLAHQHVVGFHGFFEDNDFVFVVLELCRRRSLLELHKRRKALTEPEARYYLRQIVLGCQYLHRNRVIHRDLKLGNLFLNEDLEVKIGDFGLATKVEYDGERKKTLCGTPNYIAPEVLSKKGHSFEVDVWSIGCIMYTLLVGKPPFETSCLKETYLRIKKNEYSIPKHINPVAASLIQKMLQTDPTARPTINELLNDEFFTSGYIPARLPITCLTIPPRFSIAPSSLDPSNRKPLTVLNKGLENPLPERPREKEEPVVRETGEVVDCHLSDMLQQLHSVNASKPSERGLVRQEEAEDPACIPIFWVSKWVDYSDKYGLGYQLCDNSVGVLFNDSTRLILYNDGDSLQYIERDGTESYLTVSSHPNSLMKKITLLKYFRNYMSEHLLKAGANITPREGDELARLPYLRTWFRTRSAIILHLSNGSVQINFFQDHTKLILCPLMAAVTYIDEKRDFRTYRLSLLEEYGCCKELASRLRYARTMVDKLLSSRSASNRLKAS
# [13] = biological target: Serine/threonine-protein kinase PLK1 (Homo sapiens) (UniProt P53350); details: at 1 µM
# [14] = biological target: T5, Dual specificity protein kinase TTK (Homo sapiens) (UniProt P33981); details: at 0.1 µM
# T5 sequence (whole entry): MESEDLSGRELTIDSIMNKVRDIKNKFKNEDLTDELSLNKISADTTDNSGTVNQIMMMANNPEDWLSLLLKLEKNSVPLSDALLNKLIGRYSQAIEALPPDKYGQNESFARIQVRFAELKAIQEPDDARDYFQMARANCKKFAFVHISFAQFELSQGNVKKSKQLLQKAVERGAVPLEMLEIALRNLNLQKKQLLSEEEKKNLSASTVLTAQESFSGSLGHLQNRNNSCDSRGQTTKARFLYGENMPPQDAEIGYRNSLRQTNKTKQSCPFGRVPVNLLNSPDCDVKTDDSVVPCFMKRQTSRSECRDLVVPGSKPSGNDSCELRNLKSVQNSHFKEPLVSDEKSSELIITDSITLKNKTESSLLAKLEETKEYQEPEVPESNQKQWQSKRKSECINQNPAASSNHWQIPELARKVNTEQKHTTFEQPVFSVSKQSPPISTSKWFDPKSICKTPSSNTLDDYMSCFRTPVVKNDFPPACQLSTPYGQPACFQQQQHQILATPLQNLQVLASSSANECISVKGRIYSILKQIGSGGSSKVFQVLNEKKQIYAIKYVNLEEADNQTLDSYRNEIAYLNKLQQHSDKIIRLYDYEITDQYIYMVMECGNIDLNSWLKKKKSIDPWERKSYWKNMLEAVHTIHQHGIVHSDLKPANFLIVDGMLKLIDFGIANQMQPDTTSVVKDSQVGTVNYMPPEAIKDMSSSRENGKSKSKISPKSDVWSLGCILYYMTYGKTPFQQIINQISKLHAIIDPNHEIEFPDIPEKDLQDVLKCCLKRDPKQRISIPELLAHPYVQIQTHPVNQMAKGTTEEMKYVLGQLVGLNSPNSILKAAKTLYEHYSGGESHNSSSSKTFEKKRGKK
# [15] = tested on: T6, Receptor-type tyrosine-protein kinase FLT3 (Homo sapiens), P36888 [D835Y]; details: at 1 µM
# T6 sequence (whole entry): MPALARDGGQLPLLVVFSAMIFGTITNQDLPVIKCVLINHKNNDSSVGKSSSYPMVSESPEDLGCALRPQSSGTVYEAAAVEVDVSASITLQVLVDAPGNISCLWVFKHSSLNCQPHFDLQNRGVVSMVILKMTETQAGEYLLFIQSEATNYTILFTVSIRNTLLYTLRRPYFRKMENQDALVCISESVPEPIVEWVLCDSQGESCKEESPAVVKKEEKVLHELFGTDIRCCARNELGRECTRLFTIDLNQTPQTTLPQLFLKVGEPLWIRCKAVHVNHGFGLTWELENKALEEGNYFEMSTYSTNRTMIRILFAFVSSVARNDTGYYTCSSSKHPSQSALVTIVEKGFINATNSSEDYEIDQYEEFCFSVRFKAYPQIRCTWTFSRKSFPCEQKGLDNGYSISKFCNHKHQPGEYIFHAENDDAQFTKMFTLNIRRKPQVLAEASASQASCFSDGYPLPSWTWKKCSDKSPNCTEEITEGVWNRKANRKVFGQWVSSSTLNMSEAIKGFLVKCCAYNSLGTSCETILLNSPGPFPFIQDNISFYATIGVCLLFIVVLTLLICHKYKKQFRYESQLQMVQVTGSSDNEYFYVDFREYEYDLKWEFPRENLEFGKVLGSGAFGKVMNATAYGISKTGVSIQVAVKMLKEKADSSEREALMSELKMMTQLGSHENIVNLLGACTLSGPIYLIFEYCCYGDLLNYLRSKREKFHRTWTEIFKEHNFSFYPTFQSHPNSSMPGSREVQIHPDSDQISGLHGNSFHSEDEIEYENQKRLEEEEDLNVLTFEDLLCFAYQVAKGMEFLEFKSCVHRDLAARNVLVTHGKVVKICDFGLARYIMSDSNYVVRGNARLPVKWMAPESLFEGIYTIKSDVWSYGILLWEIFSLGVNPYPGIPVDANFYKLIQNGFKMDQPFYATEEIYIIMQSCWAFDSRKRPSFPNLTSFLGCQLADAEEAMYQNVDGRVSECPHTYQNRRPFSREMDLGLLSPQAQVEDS
# [16] = biological target: Vascular endothelial growth factor receptor 3 (Homo sapiens) (UniProt P35916); details: at 0.1 µM
# Chain of Vascular endothelial growth factor receptor 3 (Homo sapiens) (P35916 whole entry): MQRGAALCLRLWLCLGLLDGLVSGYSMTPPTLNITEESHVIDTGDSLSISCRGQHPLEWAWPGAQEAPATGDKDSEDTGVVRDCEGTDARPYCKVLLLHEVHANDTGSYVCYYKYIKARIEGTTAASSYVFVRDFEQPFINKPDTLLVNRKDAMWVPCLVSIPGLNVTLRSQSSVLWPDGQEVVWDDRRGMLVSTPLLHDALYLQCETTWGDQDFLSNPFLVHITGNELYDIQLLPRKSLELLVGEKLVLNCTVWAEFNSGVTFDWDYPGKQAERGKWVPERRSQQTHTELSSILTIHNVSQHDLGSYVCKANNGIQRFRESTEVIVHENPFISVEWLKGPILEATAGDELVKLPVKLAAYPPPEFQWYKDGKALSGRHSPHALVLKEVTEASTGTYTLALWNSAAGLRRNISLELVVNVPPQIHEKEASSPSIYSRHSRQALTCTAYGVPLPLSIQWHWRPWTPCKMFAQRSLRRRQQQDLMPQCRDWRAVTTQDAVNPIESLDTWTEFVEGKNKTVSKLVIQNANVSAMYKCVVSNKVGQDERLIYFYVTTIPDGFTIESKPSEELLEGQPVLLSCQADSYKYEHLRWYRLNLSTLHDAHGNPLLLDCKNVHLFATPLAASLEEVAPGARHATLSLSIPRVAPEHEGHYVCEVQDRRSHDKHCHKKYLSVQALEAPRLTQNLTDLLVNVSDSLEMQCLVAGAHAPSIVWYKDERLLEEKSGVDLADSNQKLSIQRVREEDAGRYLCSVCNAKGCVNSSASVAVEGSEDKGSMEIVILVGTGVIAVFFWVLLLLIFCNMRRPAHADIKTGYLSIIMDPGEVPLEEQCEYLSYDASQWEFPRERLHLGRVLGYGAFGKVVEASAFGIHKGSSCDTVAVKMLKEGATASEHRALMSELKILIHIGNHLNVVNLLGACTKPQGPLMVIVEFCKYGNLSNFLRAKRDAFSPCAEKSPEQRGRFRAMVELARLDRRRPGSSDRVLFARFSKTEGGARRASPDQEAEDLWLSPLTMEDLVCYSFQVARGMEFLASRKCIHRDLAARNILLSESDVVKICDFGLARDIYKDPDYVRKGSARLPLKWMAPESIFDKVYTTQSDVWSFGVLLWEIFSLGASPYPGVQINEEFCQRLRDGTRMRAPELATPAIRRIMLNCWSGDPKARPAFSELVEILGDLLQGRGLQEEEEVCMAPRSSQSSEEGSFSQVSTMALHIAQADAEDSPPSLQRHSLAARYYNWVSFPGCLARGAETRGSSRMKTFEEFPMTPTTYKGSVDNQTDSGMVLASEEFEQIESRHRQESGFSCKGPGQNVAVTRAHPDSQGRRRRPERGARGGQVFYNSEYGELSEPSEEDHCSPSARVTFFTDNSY
# [17] = biological target: Vascular endothelial growth factor receptor 3 (Homo sapiens) (UniProt P35916); details: at 1 µM
# [18] = biological target: Macrophage colony-stimulating factor 1 receptor (Homo sapiens) (UniProt P07333); details: at 0.1 µM
# Chain of Macrophage colony-stimulating factor 1 receptor (Homo sapiens) (P07333 whole entry): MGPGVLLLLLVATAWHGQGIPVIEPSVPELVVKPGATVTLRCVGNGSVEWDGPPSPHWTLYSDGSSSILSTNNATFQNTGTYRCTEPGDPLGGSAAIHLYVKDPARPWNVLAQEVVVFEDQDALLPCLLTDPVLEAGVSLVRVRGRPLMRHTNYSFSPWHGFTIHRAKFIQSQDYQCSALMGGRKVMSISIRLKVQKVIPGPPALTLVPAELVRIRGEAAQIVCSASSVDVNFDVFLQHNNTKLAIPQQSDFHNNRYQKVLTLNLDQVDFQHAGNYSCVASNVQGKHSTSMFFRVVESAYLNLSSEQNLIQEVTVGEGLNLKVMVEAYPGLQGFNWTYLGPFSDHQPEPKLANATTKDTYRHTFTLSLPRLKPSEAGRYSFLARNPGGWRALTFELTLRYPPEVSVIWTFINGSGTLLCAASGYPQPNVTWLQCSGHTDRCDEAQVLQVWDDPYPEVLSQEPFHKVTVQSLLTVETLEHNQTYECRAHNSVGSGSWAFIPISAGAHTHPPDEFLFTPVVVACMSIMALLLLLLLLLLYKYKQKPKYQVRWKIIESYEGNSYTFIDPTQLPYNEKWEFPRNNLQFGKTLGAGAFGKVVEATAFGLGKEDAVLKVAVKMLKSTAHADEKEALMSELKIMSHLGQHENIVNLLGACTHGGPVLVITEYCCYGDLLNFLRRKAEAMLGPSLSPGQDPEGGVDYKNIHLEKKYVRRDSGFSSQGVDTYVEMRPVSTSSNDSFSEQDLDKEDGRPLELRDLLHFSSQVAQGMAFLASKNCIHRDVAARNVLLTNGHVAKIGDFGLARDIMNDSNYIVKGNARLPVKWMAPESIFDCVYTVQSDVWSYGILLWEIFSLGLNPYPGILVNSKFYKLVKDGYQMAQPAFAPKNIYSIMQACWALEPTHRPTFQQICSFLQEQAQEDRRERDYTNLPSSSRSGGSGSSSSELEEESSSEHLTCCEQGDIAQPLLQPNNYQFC
# [19] = biological target: Macrophage colony-stimulating factor 1 receptor (Homo sapiens) (UniProt P07333); details: at 1 µM
# [20] = biological target: Tyrosine-protein kinase Fyn (Homo sapiens) (UniProt P06241); details: at 0.1 µM
# Chain of Tyrosine-protein kinase Fyn (Homo sapiens) (P06241 2-537 limits assumed): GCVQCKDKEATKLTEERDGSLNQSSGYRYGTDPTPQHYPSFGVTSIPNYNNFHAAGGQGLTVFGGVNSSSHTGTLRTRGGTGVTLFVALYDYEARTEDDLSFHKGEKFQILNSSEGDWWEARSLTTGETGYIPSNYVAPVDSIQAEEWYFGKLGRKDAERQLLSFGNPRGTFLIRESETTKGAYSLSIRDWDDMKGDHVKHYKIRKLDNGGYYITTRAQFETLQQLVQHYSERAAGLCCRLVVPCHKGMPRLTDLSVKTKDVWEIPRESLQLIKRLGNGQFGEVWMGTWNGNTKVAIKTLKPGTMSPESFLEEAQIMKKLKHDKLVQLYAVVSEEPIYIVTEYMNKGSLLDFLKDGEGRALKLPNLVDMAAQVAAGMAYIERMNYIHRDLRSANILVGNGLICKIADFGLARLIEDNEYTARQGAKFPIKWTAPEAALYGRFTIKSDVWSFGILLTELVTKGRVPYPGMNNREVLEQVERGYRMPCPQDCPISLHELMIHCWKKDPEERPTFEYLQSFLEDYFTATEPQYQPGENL
Compound,inhibition [1] [%],inhibition [2] [%],inhibition [3] [%],inhibition [4] [%],inhibition [5] [%],inhibition [6] [%],inhibition [7] [%],inhibition [8] [%],inhibition [9] [%],inhibition [10] [%],inhibition [11] [%],inhibition [12] [%],inhibition [13] [%],inhibition [14] [%],inhibition [15] [%],inhibition [16] [%],inhibition [17] [%],inhibition [18] [%],inhibition [19] [%],inhibition [20] [%]
COc1cc(N2CCN(C(C)C)CC2)ccc1Nc1nc(Nc2cccc3ncccc23)c2cc[nH]c2n1,0.88,-0.11,0.84,-0.73,-0.48,-0.86,-2.27,1.54,-0.41,4.56,-1.45,-0.26,0.8,52.1,1.87,0.19,0.22,1.9,3.33,2.06
COc1ccc2ncn(-c3cc(O[C@H](C)c4ccccc4C(F)(F)F)c(C(N)=O)s3)c2c1,1.28,8.29,43,0.45,11.6,0.31,-2.42,1.25,0.51,35.9,83.6,97,99.2,0.16,2.3,1.9,15,-0.05,5.84,0.53
